From PubChem
Nrf2 block – Nrf2 qHTS screen for inhibitors; A549 ARE-Fluc reporter, luciferase luminescence, 18-24 h; Potency, µM (doses to about 46 µM), for inactives: top-dose activity change, negative = inhibition, most hits filed as inhibitors; 2.1% of 360,000 active; AID 504444, 2011; also: % is scaled to controls: 0 for no effect and ±100 for the full control effect; nearly all actives have a fitted effect of over 60% in size
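Reporter: ARE-Fluc in A549. Exposure: 18-24 h, 37 °C, 5% CO2, 5% FBS OPTI-MEM. Readouts: fluorescent cytotoxicity (CellTiter-Fluor), then luminescent Nrf2 signal after BugLite.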
ATXN viability – Viability Counterscreen for Primary qHTS for Inhibitors of ATXN expression. S2 cells (HEK-293 line with an ATXN2-luciferase reporter) viability, CellTiter-Fluor protease fluorescence, 24 h. Potency, µM (titrated, usually from 56.7 µM), most hits filed as cytotoxic. AID 651635, 2014. 0.49% of 400,000 active; also: nearly all actives have a fitted effect of over 40% in size
ATXN2 expr inh – Primary qHTS for Inhibitors of ATXN expression. 0.72% of 360,000 active. HEK-293 ATXN2-luciferase reporter, luminescence, 24 h. Potency, µM (highest dose often 57 µM), without a hit: at the top dose activity change, negative = inhibition, most hits filed as inhibitors; also: % is scaled to controls: 0 for no effect and ±100 for the full control effect; nearly all actives have a fitted effect of over 55% in size
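qHTS (up to 57 uM final) was run with 24 h compound exposure of reporter cells at 37 °C. Each well was multiplexed: SteadyGlo luminescence measured ATXN2-luciferase expression after a fluorogenic Gly-Phe-AFC viability readout (25 uM final).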
Nrf2 ARE act – qHTS of Nrf2 Activators | AREc32 ARE-luciferase reporter (MCF7-derived line), luminescence, 24 h | AID 624171, 2012 | 0.31% of 410,000 active | Potency, µM (top dose mostly 46.1 µM), for the others: at the highest dose activation, usual class: activators; also: % of control where 0% means no effect; nearly all actives have a fitted effect of over 65% in size
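AREc32 cells carrying an ARE-driven firefly luciferase reporter were seeded at 1000 cells/well in OPTI-MEM with 5% FBS, then exposed to compound for 24 hr at 37 deg C. Luminescence was read with Steady-Glo after 30 min at RT.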
A549 tox – Nrf2 qHTS screen for inhibitors: counterscreen for cytotoxicity | A549 ARE-Fluc cells, CellTiter-Fluor viability, 18-24 h | Potency, µM (series often up to 46 µM), without a hit: at the highest dose activity change, negative = cytotoxicity, actives largely listed as inhibitors | 0.16% of 390,000 active | AID 504648, 2011; also: % is scaled to controls: 0 for no effect and ±100 for the full control effect
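A549 ARE-Fluc cells in 5% FBS OPTI-MEM, 5000 cells/well, rested 2 h then exposed to compounds in concentration-response for 18-24 h at 37 °C. Viability by CellTiter-Fluor fluorescence (Ex 405/Em 525) after 30 min; luciferase luminescence (BugLite, 15 min, RT) read afterwards.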
* hit, by the source's call; i = inactive; ? = inconclusive; . = no result shown; ! = repeats disagree; [ ] = dose if it differs, or a comment. An excerpt weighted towards active compounds, which were near 2.9% of everything screened. Calls follow the shape of the dose curve; as a rule, active = well fitted curve in the direction sought with a large enough effect; inconclusive = small, poorly fitted or top-dose-only effect, or another doubt; inactive = no such curve, though single readings can be large; an effect the other way counts as inactive or inconclusive. Potency is read from the fitted curve at half-maximal effect.

SMILES | Nrf2 block | ATXN viability | ATXN2 expr inh | Nrf2 ARE act | A549 tox
CC(C)C(=O)NC(c1cccs1)c1cc([N+](=O)[O-])c2cccnc2c1O (stereo not drawn) | 21µM* | i | ? | -1% | ?
COc1cccc(N2CCN(C(=O)C3CCC(CNS(=O)(=O)c4ccc(Br)s4)CC3)CC2)c1 (stereo not drawn) | 16µM* | i | -21% | 0% | -20%
O=C(COC(=O)c1cc(Cl)ccc1O)NCCC1=CCCCC1 | 4% | i | 0% | 1% | 0%
CCc1c(C)nc2nncn2c1NCc1ccc(Cl)cc1 | 8.2µM* | . | . | 0% | -17%
CCOC(=O)c1c(-c2ccc(OC)cc2)csc1NC(=O)COc1ccc2c(C)cc(=O)oc2c1 | 13% | i | 0% | 0% | 0%
CN1CCN(C(=O)C2(NC(=O)NCc3ccccc3)CCCCC2)CC1 | 5% | i | 5% | 2% | 0%
CCC(=O)OCCNc1cc(Sc2nc3ccccc3s2)c2nonc2c1[N+](=O)[O-] | . | 8.9µM* | 6.3µM* | 0% | ?
CCCCn1nnnc1C(c1cc2ccccc2o1)N1CCN(c2cc(C)nc3ccccc23)CC1 (stereo not drawn) | . | 4.5µM* | ? | 4% | .
COc1ccc(S(=O)(=O)Nc2cccc3c2O[C@H](CN(C)Cc2ccc(-c4ccccc4)cc2)[C@@H](C)CN([C@H](C)CO)C3=O)cc1 | 1% | ? | -21% | 3% | -4%
CCOC(=O)c1c(C)oc2nc(C)nc(N3CCN(c4ccccc4)CC3)c12 | 23µM* | ? | ? | -1% | -5%
CN1CCN(C(=O)c2ccc(Oc3ccc([N+](=O)[O-])cc3)cc2)CC1 | -20% | i | -27% | 0% | 0%
COC(=O)C1=C(O)/C(=C\c2ccc(OCC(=O)Nc3ccccc3)cc2)N=C1C | -9% | i | . | -1% | 1%
O=c1c(O)c(-c2ccc(O)cc2O)oc2cc(O)cc(O)c12 | . | . | -4% | . | .
O=C(Nn1c(C2CCCCC2)nc2ccccc2c1=O)c1ccc([N+](=O)[O-])cc1 | 23µM* | i | -25% | 4% | ?
Cc1ccccc1OCCn1cc(/C(N)=N/O)c2ccccc21 | 23µM* | i | -21% | 3% | -23%
CCN(CC)c1nc(-c2ccccn2)nc(-c2ccccc2)c1C#N | ? | ? | 4.5µM* | -1% | -17%
Cc1ccc(-c2csc(=S)n2CC(=O)OCC(=O)NCc2ccco2)cc1 | 18µM* | i | 43% | 16% | -19%
C=CCN(Cc1ccc(OC)c(OC)c1)C(=O)c1cc2cc(F)ccc2[nH]1 | 23µM* | i | -20% | 4% | ?
CCC(/C=C1\Sc2ccc(OC)cc2N1CC)=C\c1sc2ccc(OC)cc2[n+]1CCCS(=O)(=O)[O-] | 10µM* | 22µM* | ? | 0% | ?
CCCC(NCC(O)COc1ccc(-c2ccccc2)cc1)c1ccccc1 (stereo not drawn) | ? | ? | 19µM* | -3% | ?
COc1ccc(Cc2nnc(N/N=C/c3ccc(O)cc3)[nH]c2=O)cc1OC | ? | ? | 1.6µM* | 2% | 5%
CC1CCCN(C(=O)COC(=O)/C=C/c2ccc(C(F)(F)F)cc2)C1 (stereo not drawn) | 1% | i | . | 2% | -7%
O=C(Nc1cccc2c1CCCC2)c1ccc(Cl)c([N+](=O)[O-])c1 | 2% | i | -8% | -1% | -4%
COc1cc(C(C)=O)ccc1OCC(=O)Nc1ccc(C)c(S(=O)(=O)N2CCCCCC2)c1 | ? | ? | 28µM* | -1% | -12%
Cc1sc2ncn(CC(=O)N3CCN(c4ccccc4F)CC3)c(=O)c2c1S(=O)(=O)N1CCOCC1 | -6% | i | -19% | 0% | -1%
SMILES | Nrf2 block | ATXN viability | ATXN2 expr inh | Nrf2 ARE act | A549 tox
COc1ccc(S(=O)(=O)N2CCN(CC(=O)Nc3ccccc3Cl)CC2)cc1 | -15% | i | -9% | 0% | -7%
O=C(NCc1ccccn1)c1ccc(COc2ccc(Cl)cc2)o1 | 23µM* | i | -31% | 4% | -1%
CON=C1C[C@]2(C[C@@H]3C[C@@H](C/C=C(\C)C[C@@H](C)/C=C/C=C4\CO[C@@H]5[C@H](O)C(C)=C[C@@H](C(=O)O3)[C@]45O)O2)O[C@H](/C(C)=C/C(C)C)[C@H]1C | . | 16µM* | . | . | .
CN(CC(=O)Nc1ccccc1Cl)C(=O)COC(=O)c1cc([N+](=O)[O-])ccc1N1CCOCC1 | 0% | i | 2% | 1% | -10%
CC(=O)c1sc(Nc2ccccn2)nc1C | ? | i | 43% | 11µM* | 14%
O=C(NCC(c1cccnc1)N1CCN(c2ccccc2F)CC1)c1ccc(F)cc1 (stereo not drawn) | -1% | ? | -25% | 1% | 1%
O=C(Nc1ccc2c(c1)CCCN2C(=O)c1cccs1)c1ccccc1C(F)(F)F | . | ? | 13% | 4% | -6%
O=C(NCc1ccccc1F)c1ccncc1 | 2% | i | 3% | 0% | 9%
Cn1c(=O)n(C)c2cc(NC(=O)COc3ccc(Cl)cc3)ccc21 | 16µM* | i | 2% | 2% | 1%
Cc1nc2c(OCc3ccc(C(F)(F)F)cc3)cccn2c1N(C)Cc1cccs1 | . | 32µM* | ? | -1%[9.22 µM] | .
O=C(/C=C/c1ccc([N+](=O)[O-])s1)N1CCCC1 | 21µM* | ? | . | ? | -23%
COc1ccc2nc(NC(=O)c3ccccc3F)sc2c1 | 1.3µM* | i | . | ? | 7%
COc1ccccc1-c1nnc(SCC(=O)Nc2ccc(Cl)cc2Cl)o1 | 6% | i | 2% | 4% | -1%
Cc1csc(-c2ccc3cc(Cl)cc(Cl)c3n2)n1 | . | i | 60% | 2.5µM* | .
O=C(C1CCC(CNS(=O)(=O)c2ccc(Br)s2)CC1)N1CCN(c2ccc(F)cc2)CC1 (stereo not drawn) | ? | i | -21% | 3% | 1%
COc1cc(/C=N/Nc2ccc(S(N)(=O)=O)cc2[N+](=O)[O-])cc(OC)c1O | 24% | i | . | 7% | 1%
O=C(C#Cc1ccccc1)c1cccc([N+](=O)[O-])c1 | 12% | . | 22µM* | 15% | -4%
